# Screening results (PubChem BioAssay)
# AHR activator = human AHR activation; AHR-responsive luciferase reporter cells, luminescence; activation, % at 5 µM; hit rate 2.5% among 320,000; in the data active = activation above about 47%;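 also: 0% = vehicle wells and 100% = reference agonist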
# SENP8 block-1 = inhibitors of human SENP8 protease; Q96LD8; recombinant SENP8, Nedd8 substrate fluorescence; inhibition, % at 20 µM; hit rate 0.64% among 360,000; AID 602440; in the data active = inhibition mostly above about 40%, no sharp cut-off; inactive = mostly below about 27%
# Target sequence (Q96LD8 whole entry, looked up): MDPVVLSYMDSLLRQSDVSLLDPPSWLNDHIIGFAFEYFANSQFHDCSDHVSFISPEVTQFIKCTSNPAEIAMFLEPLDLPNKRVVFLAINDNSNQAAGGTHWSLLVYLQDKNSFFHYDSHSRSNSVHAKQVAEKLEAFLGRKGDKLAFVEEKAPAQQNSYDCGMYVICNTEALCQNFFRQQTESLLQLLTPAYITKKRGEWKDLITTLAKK
# SENP7 inh = blocks the human protease SENP7 | Q9BQF6 | recombinant SENP7, Z-RLRGG-aminoluciferin luminescence, 40 min | inhibition, % at 5 µM | hit rate 1.5% among 330,000 | AID 434973;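 active = inhibition above about 50% at the single test dose, limit read from the data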;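 also: plate controls were DMSO with enzyme for no effect and no enzyme buffer wells for full effect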
# SENP8 block-2 = blocks the human protease SENP8 | inhibition, % at 10 µM | purified SENP8, Z-RLRGG-aminoluciferin cleavage, luminescence | hit rate 1.2% among 330,000; in the data active = inhibition above about 50%
# EBI2 block = blocks human EBI2 receptor beta-arrestin signaling. P32249. EBI2 beta-arrestin recruitment, luminescence, 7a,25-OHC stimulated. inhibition, % at 5 µM. hit rate 0.81% among 360,000; in the data active = inhibition above about 38%;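 also: enzyme fragment complementation signal reports receptor beta-arrestin coupling in cells; 0% = agonist plus DMSO wells and 100% = wells without agonist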
# Target sequence (P32249 whole entry, looked up, the tested form may be a part): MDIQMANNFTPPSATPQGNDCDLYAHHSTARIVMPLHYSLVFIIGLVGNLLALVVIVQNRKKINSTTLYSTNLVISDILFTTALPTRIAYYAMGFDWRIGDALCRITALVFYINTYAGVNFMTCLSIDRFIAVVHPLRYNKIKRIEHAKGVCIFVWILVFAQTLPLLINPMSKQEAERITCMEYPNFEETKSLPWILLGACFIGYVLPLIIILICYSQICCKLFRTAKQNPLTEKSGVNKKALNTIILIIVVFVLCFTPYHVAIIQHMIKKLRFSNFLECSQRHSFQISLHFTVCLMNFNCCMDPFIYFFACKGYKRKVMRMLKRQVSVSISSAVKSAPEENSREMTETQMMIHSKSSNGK
# SENP6 inh = SENP6 protease inhibition. Q9GZR1. Recombinant SENP6 catalytic domain, aminoluciferin luminescence. inhibition, % at 10 µM. hit rate 1.8% among 330,000. AID 2599;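 active = inhibition above about 50% at the single tested dose, limit read from the data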;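 also: plate controls were DMSO wells with enzyme for no effect and DMSO wells lacking enzyme for full effect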
# EBI2 antag conf = EBI2 (human) antagonism, single concentration confirmation; shares compounds with EBI2 block; hit rate 29% among 2,400; EBI2 beta-arrestin luminescence, 7a,25-OHC antagonism; inhibition, % at 5 µM;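 active = inhibition of at least 50%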
# EBI2 agonist = activates EBI2, counter-screen for EBI2 antagonists. EBI2-expressing cells, agonist mode, luminescence, 60 min; 0% vehicle, 100% 7α,25-dihydroxycholesterol control. activation, % at 5 µM. 2,400 tested, under 10 active. shares compounds with EBI2 block;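 active = activation of at least 50%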
# bGal cs = beta-galactosidase inhibition counter-screen. shares compounds with EBI2 block. inhibition, % at 5 µM. purified beta-galactosidase, luminescent Galacton Star, 15 min. hit rate 1% among 2,400;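 active = replicate-average signal at least 3 plate SD below neutral wells, shown as high inhibition, flagging enzyme-inhibiting false positives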;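 also: 0% = DMSO wells with enzyme and 100% = wells lacking enzyme; higher means stronger loss of beta-gal luminescence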
# Active calls of the source: *; nt = not tested or not shown. Compounds with a hit are over-represented: about 5% of the library has one in this group of screens.
SMILES,AHR activator,SENP8 block-1,SENP7 inh,SENP8 block-2,EBI2 block,SENP6 inh,EBI2 antag conf,EBI2 agonist,bGal cs
O=C(CCSc1ccc(Cl)cc1)NC12CC3CC(CC(C3)C1)C2,13,18,7,4,54*,0,26,-1,-9
Cc1ccc(S(=O)(=O)N(C)C)cc1NC(=O)C(C)OC(=O)C1CCCCC1 (stereo unspecified),-1,1,9,-2,1,13,nt,nt,nt
COc1ccc(CCN2C(=O)C(Oc3ccccc3)C2c2ccc3c(c2)OCO3)cc1 (stereo unspecified),0,17,6,-2,42*,4,37,2,-3
COc1ccc(-c2nc3ccccn3c2NC2CCCCC2)cc1SC1CCCCC1,11,-479,1,-5,-9,1,nt,nt,nt
COc1cccc2oc3cc(C#Cc4ccccn4)ccc3c(=O)c12,-6,nt,6,-16,nt,23,nt,nt,nt
N/C(=N\OC(=O)c1ccc2c(c1)OCO2)c1ccc([N+](=O)[O-])cc1,1,19,2,8,-7,-23,nt,nt,nt
CCOC(=O)C1(CCOc2ccccc2)CCN(C(=O)c2ccc(-n3cccn3)cc2)CC1,0,2,-7,-6,88*,-7,68*,0,7
COc1ccc(S(=O)(=O)N(CC(=O)N2CCCCCC2)c2ccccc2OC)cc1,3,9,-2,-3,6,8,nt,nt,nt
CCc1ccc(S(=O)(=O)c2n[nH]n3c2nc(=O)c2ccccc23)cc1,1,-217,-3,-2,-10,9,nt,nt,nt
CCOc1ccccc1N1CCN(C(=O)c2cn(CC3CCCCC3)nn2)CC1,nt,1,-2,6,-2,19,nt,nt,nt
COc1cc2c(cc1OC)/C(=C/C(=O)c1ccccc1)NCC2,14,-29,-2,-1,3,-22,nt,nt,nt
CCOc1cccc2sc(NN)nc12,nt,-204,nt,nt,2,nt,nt,nt,nt
N#Cc1ccsc1NC(=O)COC(=O)c1ccc(Br)o1,12,-38,0,2,2,2,nt,nt,nt
Cc1ccc(S(=O)(=O)N2CCN(C(=O)Cc3ccccc3)CC2)cc1C,0,21,-4,4,21,-4,nt,nt,nt
COc1ccccc1NC(=O)C1CC(O)CN1C(=O)Oc1ccccc1 (stereo unspecified),2,17,1,-4,-9,0,nt,nt,nt
CN(C)/C=N/NC(=O)c1ccccc1,0,7,-2,-9,2,-4,nt,nt,nt
COc1cc(OC)cc(C(=O)N2CCN(C(=O)COc3ccc4ccccc4c3)CC2)c1,7,8,10,0,85*,-7,68*,0,-6
O=C(/C=C/c1ccccc1)N1CCC(c2ccccc2)C1 (stereo unspecified),3,13,-2,-1,64*,3,50,0,5
COc1ccc(NC(=O)N2CCN(c3ccc([N+](=O)[O-])cc3)CC2)cc1,-8,17,-5,-19,62*,-5,41,2,11
CN(C)c1ccc(C(=O)/C=C/c2ccc(Br)cc2)cc1,5,19,-3,27,86*,-2,64*,-1,-21
CCCOc1ccc(C(=O)N2CCN(c3ccc(NC(=O)CC)cc3Cl)CC2)cc1,4,8,-11,-11,70*,-20,59*,0,3
Nc1cc(-c2ccc(Br)cc2)nc2cc(-c3ccccc3)nn12,3,-424,5,-2,13,19,nt,nt,nt
CCN(CC)S(=O)(=O)c1ccc(C(=O)NCc2ccc(C)cc2)cc1,0,24,7,12,63*,-6,55*,1,3
COc1ccc(C(C(=O)NC2CCCCC2)N(C(=O)c2snc(C(N)=O)c2N)c2ccc(OC)cc2OC)cc1 (stereo unspecified),1,-282,3,-2,70*,-4,73*,-1,9
O=C(/C=C\c1cccs1)N1CCN(Cc2ccc3c(c2)OCO3)CC1,1,18,-8,-7,75*,-24,54*,0,4
SMILES,AHR activator,SENP8 block-1,SENP7 inh,SENP8 block-2,EBI2 block,SENP6 inh,EBI2 antag conf,EBI2 agonist,bGal cs
Cc1ccccc1NC(=O)CON=C(N)c1ccccc1,0,12,7,3,-5,-2,nt,nt,nt
N#C/C(=N\O)c1nc2ccccc2s1,3,7,-8,-13,3,-19,nt,nt,nt
Cc1ccc(CNC(=O)c2ccc(N3CCCC3=O)cc2)cc1,-3,12,3,8,63*,2,35,0,7
CCc1c(C)nc2ccc(Br)cc2c1Cl,1,10,10,-3,6,0,nt,nt,nt
O=C(CSc1ccc(Cl)cc1)N1CCN(c2ccc(Cl)cc2[N+](=O)[O-])CC1,-2,16,-1,-4,82*,9,76*,2,8
CCC(=O)NC(=S)Nc1ccc(N2CCN(C(=O)c3ccc(Cl)cc3)CC2)cc1,-2,18,-1,0,43*,4,11,0,-11
COc1ccc(Oc2cnn(-c3ccccc3)c(=O)c2Br)cc1,1,4,1,-6,8,-5,nt,nt,nt
Cc1ccoc1C(=O)NCCNC(=O)c1occc1C,2,9,6,9,-7,2,nt,nt,nt
CCOc1ccc(OCC(=O)N2CCN(S(=O)(=O)c3ccccc3)CC2)cc1,nt,16,nt,nt,59*,nt,28,0,-14
CC(=O)Nc1cc(-c2ccc(CO)cc2)cn2c(-c3cccc(C(F)(F)F)c3)cnc12,nt,-383,nt,nt,46*,nt,24,-1,-9
O=C1C=C(c2cccc3c2oc2ccccc23)C[C@@H](c2ccc(F)cc2)C1,4,7,-1,6,76*,-2,56*,0,-12
O=C(O)COCc1nc2ccccc2s1,1,22,-6,-3,-3,3,nt,nt,nt
CNc1ccc(C(=O)N2CCN(S(=O)(=O)c3ccc4c(c3)OCCCO4)CC2)cc1[N+](=O)[O-],0,18,-6,1,47*,-10,29,1,8
NC(=O)[C@@H]1CCCNc2c(F)cc([N+](=O)[O-])cc2C(=O)N[C@@H](CCC(=O)O)C(=O)N[C@@H](CO)C(=O)N1,1,10,-18,-15,-5,-11,nt,nt,nt
O=C1C=C(c2ccc3c(c2)oc2ccccc23)C[C@@H](c2ccc3c(c2)OCO3)C1,7,9,14,3,71*,-1,64*,1,-3
